Assay outcomes as filed in PubChem BioAssay.
ELG1 genotoxic – genotoxicity induction in ELG1-luciferase HEK293T cells; 1.3% of 330,000 active; Potency, µM (highest dose often 46 µM), without a hit: top-dose activity change, positive = activation, most hits filed as activators; HEK293T ELG1-luciferase reporter, luminescence, 16 h; further: % of control where 0% means no effect; nearly all actives have a fitted effect of over 60% in size
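Genotoxic stress is detected as increased luminescence from luciferase-tagged ELG1 in HEK293T cells, measured with ONE-Glo after a 16 hr treatment at 37 °C.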
NPC1 promoter act – activates the NPC1 promoter. Huh7 NPC1 promoter luciferase reporter, 24 h. Potency, µM (doses to about 9.22 µM), for inactives: top-dose activation, actives largely listed as activators. 2.4% of 320,000 active. AID 485313; further: % of control where 0% means no effect; nearly all actives have a fitted effect of over 60% in size
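Stably transfected Huh7 (NPC1 promoter→luciferase), 1500 cells/well in Opti-MEM + 10% FBS, 2 h settle, then compound 24 h at 37 °C. Luminescence after 10 min with Amplite reagent.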
SMN2 splice enh – increases expression of the SMN2 splice variant. AID 1458. HEK293 SMN2-luciferase splicing reporter, luminescence, 30-36 h. 2.8% of 210,000 active. Potency, µM (top dose mostly 46.1 µM), for the others: at the highest dose activity change, positive = activation, usual class: activators; further: % of control where 0% means no effect; nearly all actives have a fitted effect of over 55% in size
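HEK293 cells carry an SMN2 […]–luciferase reporter in which exon 7 inclusion puts luciferase in frame. Cells were plated 10-12 h before compound addition, then incubated 30-36 h at 37C. ONE-Glo luminescence was read; sodium butyrate at 4.5 mM final served as control.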
p53 reactivation – re-activators of mutant p53; 0.063% of 320,000 active; H1299 p53-A138V BP100-luciferase reporter, luminescence, 24 h; Potency, µM (titrated, usually from 92.2 µM), inactives show top-dose activity change, positive = activation, usual class: activators; further: % of control where 0% means no effect; nearly all actives have a fitted effect of over 45% in size
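H1299 (p53-null), stable ts p53-A138V + BP100-Luc; 1000 cells/well, Opti-MEM/10% FBS; cpd 4 pt, 1:5; 24 h, 37 deg C, 5% CO2; detection reagent 10 min RT; luminescence.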
FLuc modulator – counter-screen for miR-21 project: firefly luciferase inhibitors or activators; P08659; purified FLuc, Km substrates, luminescence inhibition; Potency, µM (highest dose often 57.5 µM), for inactives: top-dose activity change, negative = inhibition, usual class: inhibitors; 6.9% of 360,000 active; AID 588342;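 further: plate controls were vehicle for no effect and reference inhibitor for full effect; nearly all actives have a fitted effect of over 55% in size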
Target sequence (P08659 whole entry, looked up): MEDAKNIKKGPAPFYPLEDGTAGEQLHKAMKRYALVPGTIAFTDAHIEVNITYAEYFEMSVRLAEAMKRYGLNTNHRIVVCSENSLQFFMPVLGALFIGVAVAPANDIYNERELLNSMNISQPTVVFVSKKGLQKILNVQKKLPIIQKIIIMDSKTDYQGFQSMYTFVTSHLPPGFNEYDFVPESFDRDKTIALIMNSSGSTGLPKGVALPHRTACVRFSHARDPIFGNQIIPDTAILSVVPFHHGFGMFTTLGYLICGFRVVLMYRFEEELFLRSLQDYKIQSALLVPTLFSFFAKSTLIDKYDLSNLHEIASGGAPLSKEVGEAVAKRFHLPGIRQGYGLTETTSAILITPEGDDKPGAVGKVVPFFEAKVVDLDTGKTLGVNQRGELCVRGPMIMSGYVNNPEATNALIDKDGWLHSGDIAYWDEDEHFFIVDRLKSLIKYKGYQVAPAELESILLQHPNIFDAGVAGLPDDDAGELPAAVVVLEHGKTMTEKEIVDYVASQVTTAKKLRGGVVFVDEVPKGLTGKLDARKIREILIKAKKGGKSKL
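Purified P. pyralis luciferase (10nM final) with 10uM D-luciferin and 10uM ATP (Km levels) in 50mM Tris acetate pH 7.5, 10mM Mg acetate, 0.01% Tween-20, 0.05% BSA; qHTS 6-point titration, ~60 µM downward; luminescence read.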
Rab9 promoter act – activates the Rab9 promoter. Huh7 Rab9 promoter-luciferase reporter, luminescence, 24 h. 2.8% of 320,000 active. Potency, µM (titrated, usually from 9.22 µM), for the others: at the top dose activation, negative = inhibition, hits mostly activators; further: % of control where 0% means no effect; nearly all actives have a fitted effect of over 60% in size
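Luminescence from Amplite-detected luciferase (10 minutes, ambient) reports Rab9 promoter activation. Before that, stable Rab9-luciferase Huh7 cells (1500/well, reduced-serum OP-MEM I plus 10% FBS) were exposed to compound for 24 hours at 37C.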
An asterisk follows results filed as active; ? = inconclusive; . = no result shown; [ ] = dose if it differs, or a comment. This is a sample that favours compounds with a hit; in the whole collection about 7.3% have one here. The call rests on the fitted dose curve; in most records, active means well fitted curve in the direction sought with a large enough effect; inconclusive means small, poorly fitted or top-dose-only effect, or another doubt; inactive means no such curve, though single readings can be large; an effect the other way counts as inactive or inconclusive. Potency means the concentration at half of the fitted maximal effect.

SMILES	ELG1 genotoxic	NPC1 promoter act	SMN2 splice enh	p53 reactivation	FLuc modulator	Rab9 promoter act
O=C(Nc1ccccc1)N1CCN(C(=O)c2nsc3ccccc23)CC1	.	.	.	.	-6%	.
c1ccc(CSc2ccc(-c3cccnc3)nn2)cc1	13%	?	?	?	21µM*	?
Nc1ccc(C(=O)OCC(=O)N2CCOCC2)cc1[N+](=O)[O-]	?	?	20µM*	?	?	?
COc1cccc(/C=N/NC(=O)CSc2nnc(C)n2-c2ccccc2)c1O	-4%	-9%	-25%	16%	17µM*	-3%
COc1ccc(/C=C/C(=O)Nc2cc(C)on2)cc1	14%	2.8µM*	10µM*	?	?	1.6µM*
CC(=O)c1cccc(NC(=O)c2cc3ccccn3n2)c1	18µM*	1.8µM*	24%	?	3.4µM*	4µM*
O=C(Nc1cccc([N+](=O)[O-])c1)c1ccc2nsnc2c1	-1%	-1%	.	1%	-27%	-1%
CC(=O)Nc1ccc(C(=O)CSc2nnc3cc(C)c4ccccc4n23)cc1	.	.	.	.	-3%	.
CCNC(=S)NNC(=O)c1cc(-c2cc(C)ccc2C)nc2ccccc12	-4%	-5%	-18%	-2%	19µM*	-1%
COc1cccc(OC)c1NC(=O)c1nc2c(nnn2Cc2ccccc2Cl)c(=O)[nH]1	10%	-1%	-40%	-4%	?	-1%
CC1CCC/C(=N\NC(=O)COc2ccc(Cl)cc2Cl)C1 (configuration not stated)	4%	-10%	-20%	5%	-20%	0%
CCN1CCN(c2ccc(NC(=O)c3ccco3)cc2)CC1	?	?	.	9%	27µM*	?
C=COCCNC(=O)Nc1ccc(Cl)c(Cl)c1	-3%	?	27%	?	17µM*	?
O=C(Cc1cccs1)Nc1ccccc1C(=O)O	?	20%	10µM*	?	15µM*	?
COc1cc(-c2noc(-c3ccco3)n2)cc(OC)c1OC	12%	17%	-9%	3%	-12%	25%
O=C(NC(=S)Nc1ccccn1)c1ccc(-c2ccccc2)cc1	?	0.11µM*	.	?	1.5µM*	0.28µM*
CNc1oc(/C=C/c2cccc(OC)c2)nc1C#N	21µM*	3%	.	.	15µM*	0%
COc1ccccc1NC(=O)COC(=O)c1ccc(N2CCCC2=O)cc1	1%	-2%	.	8%	?	2%
COc1ccc(NC(=O)c2sc(SCc3ccccc3)nc2N)cc1	-3%	16%	-1%	3%	?	19%
CCOc1ccc(/C=C2\SC(=S)N(N3C(=O)C4CC4C3=O)C2=O)cc1 (configuration not stated)	1%	-2%	5%	0%	?	0%
Cc1ccccc1-c1noc(-c2ccccc2C(=O)NCC2CCCO2)n1 (configuration not stated)	-8%	1%	.	-1%	15µM*	-1%
O=C(/C=C/c1ccccc1[N+](=O)[O-])Oc1ccccc1	0%	-6%	.	1%	6.7µM*	-1%
Nc1c(Cl)ncnc1N/N=C/c1ccc(O)cc1	?	-3%	.	4%	13µM*	20%
CCOc1ccc(CNC(=O)Cn2c(=O)c3cccn3c3cccnc32)cc1	.	.	.	.	1%	.
[ClH+][Cu][ClH+].[Cu].[OH2+]c1ccc2ccccc2c1CN1CCCCC1.[OH2+]c1ccc2ccccc2c1CN1CCCCC1	.	.	-24%[9.22 µM]	.	.	.
SMILES	ELG1 genotoxic	NPC1 promoter act	SMN2 splice enh	p53 reactivation	FLuc modulator	Rab9 promoter act
CC(C)OCCCNC(=O)c1cc2c(-c3ccc(Cl)cc3)nn(C)c2s1	.	.	-3%	.	-10%	.
COC(=O)c1ccccc1NC(=O)/C=C/c1ccco1	-5%	10%	15%	4%	15µM*	28%
Cc1ccc(OCc2cc(C(=O)N3CCN(C4CCCCC4)CC3)no2)cc1C	2%[9.26 µM]	25%	.	?	?	29%
Cn1cc(C(=O)N/N=C/c2c(O)ccc3ccccc23)ccc1=O	?	-34%	-93%	-2%	-17%	-41%
COc1ccc(/C=N/Nc2nc3ccccc3o2)cc1O	0.92µM*	?	?	?	0.95µM*	?
Cc1ccc(/C=N/NC(=O)c2ccc3c(c2)OCCO3)s1	?	?	.	12%	3.4µM*	?
NC(=O)c1cnn(-c2cccc(Cl)c2)c1N	1%	-5%	.	-5%	6%	-1%
CCCCS(=O)(=O)N1C2=NC(C(=O)OC)=C(C(=O)OC)[C@@H]3N(C)c4ccccc4[C@]23C[C@H]1C(=O)OC	.	.	-11%[9.22 µM]	.	.	.
CCCCC[C@H](O)/C=C/C=C\C/C=C\CCCCCCC(=O)O	.	.	-4%	.	.	.
COc1cccc(-c2nc(S(=O)(=O)c3ccccc3)c(N3CCCCC3)o2)c1	.	.	-3%	.	-6%	.
O=c1c2oc3ccccc3c2n(Cc2ccccc2Cl)c(=O)n1Cc1ccc2c(c1)OCO2	.	.	.	.	-7%	.
CC#CCN1c2ccccc2[C@]23C[C@@H](C(=O)OC)N(S(=O)(=O)c4ccc(C)cc4)C2=NC(C(=O)OC)=C(C(=O)OC)[C@H]13	.	.	1%[9.22 µM]	.	.	.
CCOC(=O)c1ccc(Nc2cnc3ccccc3n2)cc1	9.2µM*	2.2µM*	13µM*	-5%	2.4µM*	1.8µM*
Cc1nc(-c2nc(-c3c(C(=O)NNC(=O)c4ccc(Cl)cc4)noc3C)cs2)cs1	-2%	-3%	.	4%	-19%	-3%
Cc1cc(=O)oc2cc(OCC(=O)N3CCN(c4ccccc4)CC3)c(Cl)cc12	0%	-1%	.	6%	19µM*	2%
O=C(Nc1ccccn1)c1ccc(C(=O)Nc2ccccn2)cc1	13%	?	.	-21%	?	?
COCC(=O)/C=C1\Sc2ccccc2N1C	16%	1%	16%	3%	-8%	0%
COc1ccccc1NC(=S)NNC(=O)c1nn(C)c(C)c1Br	7%	14%	22%	?	15µM*	0%
CCn1cc(S(=O)(=O)c2ccc(C)cc2C)c(=O)c2cc(F)c(N3CCCC3)cc21	.	.	.	.	2%	.
Cc1ccc(Cl)cc1NC(=O)c1oc2ccc(S(=O)(=O)N3CCC4(CC3)OCCO4)cc2c1C	.	.	.	.	-1%	.
COc1ccccc1N/C=C(\C#N)c1nc2ccccc2[nH]1	9%	-16%	.	8%	3.4µM*	-28%
CS(=O)(=O)N1CCC2(CC1)CN(C(=O)Nc1cccc(F)c1)C2	.	.	-9%	.	.	.
O=C(C(=O)c1ccc(O)cc1)c1ccccc1	0%	-1%	.	-2%	-1%	1%
COc1ccc2sc3ccccc3c(=O)c2c1	?	?	15%	18%	6.7µM*	?
CC1=NN(c2cccc(C(=O)O)c2)C(=O)/C1=C\C=C\c1ccco1	?	10%	30%	?	2.7µM*	13%
CCOC(=O)C1CCN(C(=S)Nc2ccccc2)CC1	2%	-4%	.	0%	-2%	0%
